The source of these data is PubChem BioAssay AID902 (National Center for Advancing Translational Sciences (NCATS), 2007).

Several values for one entry are separate records, joined by “and”; a condition that tells them apart may be missing. Equal entries are not always repeated. The whole screen tested about 130,000 compounds, of which about 1,900 (1.5%) were called active. Roughly 5% stayed inconclusive and do not appear here. This excerpt belongs to a sample that is enriched for actives. Unmarked numbers belong to inactive results. Calls come from the whole dose curve; as a rule, active = well fitted cell-killing curve with a large enough effect; inconclusive = small, poorly fitted or top-dose-only effect; inactive = no such curve, though single readings can be large or run the other way.
% is set by controls: 0 for no effect and ±100 for the full control effect; potency is the fitted concentration of half-maximal effect.

The assay can be described thus: qHTS Screen for Compounds that Selectively Target Cancer Cells with p53 Mutations: Cytotoxicity of p53ts Cells at the Nonpermissive Temperature. Note: nearly all actives have a fitted effect of over 55% in size. The following applies: H1299-p53A138V viability at 39C, ATP luminescence, 24 h; series mostly up to 46.1 µM; activity change, negative = cell killing: at the top concentration. On the technique in general: In qHTS, concentration-response curves come from the screen itself.
On to `CCOc1ccc(C(=O)Nc2ccncc2)cc1`, for which the “activity change, negative = cell killing” value was -23%.
In the case of `CCCc1[nH]nc2c1C(c1ccc(OC)c(Cn3nc(C)c(Br)c3C)c1)C(C#N)=C(N)O2` (configuration not stated), the Potency was 7.94 µM (active).
As to `O=C(CN1CCN(Cc2ccc(Cl)cc2)C1=O)NCc1ccc(F)cc1`, the “activity change, negative = cell killing” value is 3.47%.
`O=C(COc1ccccc1F)Nc1ccc(C(=O)OCc2cc(=O)n3nc(C4CC4)sc3n2)cc1`: the “activity change, negative = cell killing” value is -13.1%.
The same measure, in the same setting: as for `Fc1ccc(C(Nc2ccc(Cl)c(C(F)(F)F)c2)c2nnc(-c3ccccc3)o2)cc1` (configuration not stated), the figure is 3.27%; as for `CC1=C(c2ccc(Cl)cc2)S(=O)(=O)N=C1N1CCN(c2cc(C)ccc2C)CC1`, 0.663%.
Still for that read-out and setting: the value for `Cn1c(=NC(=O)CSCC(=O)N2CCCCC2)sc2ccccc21` was -4.22%; that for `CCS(=O)(=O)c1ncc(N(Cc2ccc(F)cc2)Cc2ccco2)c(C(=O)Nc2cc(C)ccc2C)n1` was -4.76%; that for `CN(C)S(=O)(=O)c1ccc(C(=O)N(Cc2cccnc2)c2nc3c(F)cc(F)cc3s2)cc1` was -14.5%.
For `CCOc1ccc(NC(=O)c2c(NC(=O)Cc3ccccc3)sc3c2CCCCC3)cc1`, the Potency was 10 µM (active).
`CCN(CCCCOC(=O)c1ccc(OC)c(OC)c1)C(C)Cc1ccc(OC)cc1` (configuration not stated): the “activity change, negative = cell killing” value is 1.21%.
The same measure, in the same setting: as for `Cc1cccc(-n2ccnc2SCC(=O)Nc2cc(C(F)(F)F)ccc2Cl)c1`, the figure is -21.3%.
With `COc1ccc(CCN2C(=O)c3[nH]nc(-c4ccccc4O)c3C2c2ccc(C)cc2)cc1OC` (configuration not stated), the “activity change, negative = cell killing” value is -18.7%.
On the same count and under the same terms, the value for `COc1ccc(CCNC(=O)c2cc(-c3ccc4c(c3)OCO4)on2)cc1OC` was -2.99%; that for `Oc1c(C(c2ccccc2Cl)N2CCOCC2)sc2nc(-c3ccco3)nn12` (configuration not stated) was -14%.
With `CCc1ccc(NC(=O)C2CCCN2S(=O)(=O)c2ccc3nc(-c4ccccc4)[nH]c3c2)cc1` (configuration not stated), the “activity change, negative = cell killing” value was -17.1%.
The same measure, in the same setting: as for `Cn1nnnc1SCCNCc1ccc(Cl)c(Cl)c1`, the figure is 11.3%; as for `O=C(O)c1ccc(Cn2c(SCc3ccc(F)cc3)nc3ccncc32)cc1`, -19.3%.
Regarding `CCC(=O)NC(=Nc1nc2ccccc2s1)NC(=O)CC`, the Potency is 10 µM (active).
For the compound `COc1ccc(-c2cc3ccc(OCc4nn[nH]n4)cc3oc2=O)cc1`, the Potency is 12.6 µM (active).
Consider `CC1CCCN(S(=O)(=O)c2ccc3[nH]c(=O)cc(C(=O)NCCc4ccc(Cl)cc4)c3c2)C1` (configuration not stated), for which the “activity change, negative = cell killing” value is -14.2%.
The same measure, in the same setting: as for `Cc1ccc(Nc2c(-c3ccc(C)s3)nc3ccccn23)cc1`, the figure is 1.41%; as for `COc1cccc(C(=O)Nc2ccc3nc4n(c(=O)c3c2)CCCCC4)c1`, -25.8%.
The same measure, in the same setting: as for `COC(=O)c1sc2ncccc2c1-n1c(C)ccc1C`, the figure is -13.8%.
Consider `CC(C)c1ccc(NC(=O)c2cc(S(=O)(=O)N3CCc4ccccc4C3)ccc2F)cc1`, for which the Potency is 31.6 µM (active).
In the case of `Cc1c(Cl)cccc1NC(=O)c1noc2c1CCCC2`, the “activity change, negative = cell killing” value is -20.5%.
Same read-out and setting: the value for `CCCN(C(=O)Cn1cc(S(=O)(=O)N2CCN(c3ccccc3F)CC2)c2ccccc2c1=O)c1cccc(C)c1` was 11.6%; that for `COc1ccc(S(=O)(=O)c2c(Nc3ccc(C)cc3)sc(C(=O)c3ccc(C)cc3)c2N)cc1` was -1.53%.
On the same count and under the same terms, as for `CCOc1ccc(NC(=O)Nc2cc(C)on2)cc1`, the figure is -22.6%.
With `CC(C)c1ccc(NC(=O)c2ccc3c(O)c(S(=O)(=O)c4ccccc4)c(=O)[nH]c3c2)cc1`, the Potency is 6.31 µM (active).
Regarding `COc1ccccc1C(=O)Nc1c(C(=O)N(C)Cc2ccccc2)sc2nc(C)c(Cl)c(C)c12`, the “activity change, negative = cell killing” value is 12.2%.
As to `CC(C)c1nc(-c2ccccn2)no1`, the “activity change, negative = cell killing” value was -4.4%.
Still for that read-out and setting: the value for `COc1ccc(CNC(=O)c2cc3c(-c4ccccc4F)nn(C)c3s2)c(OC)c1` was 14.9%.
Still for that read-out and setting: as for `O=C(c1cccc(Br)c1)N1CCN(Cc2cc(=O)n3nc(-c4ccccc4)sc3n2)CC1`, the figure is 8.96%; as for `CC1=C(c2ccc(C)cc2)S(=O)(=O)NC1=NCCCN1CCN(c2cc(C)ccc2C)CC1`, 35.5%; as for `CCC(C(=O)Nc1cccc(-c2nc3cccnc3s2)c1C)c1ccccc1` (configuration not stated), 18.6%.
Regarding `COc1ccccc1CNc1ncnc2ccc(-c3ccc4c(c3)OCO4)cc12`, the “activity change, negative = cell killing” value is -3.34%.
`CCOc1ccc(/C(O)=C2/C(=O)C(=O)N(Cc3cccnc3)C2c2ccc(N(C)C)cc2)c(C)c1` (configuration not stated): the “activity change, negative = cell killing” value was -14.2%.
Same read-out and setting: as for `Cc1cccc(OCC(=O)N(Cc2ccc(C(C)C)cc2)Cc2ccco2)c1C`, the figure is -28%; as for `Cc1nc2sc(C(c3ccco3)N3CCOCC3)c(O)n2n1` (configuration not stated), 11.5%; as for `Cc1cc(C(=O)COC(=O)CCCN2C(=O)c3ccccc3C2=O)c(C)n1C`, 3.08%.
On the same count and under the same terms, the value for `CCc1ccc(-n2nc(C)c3c(C)cc(=O)n(CC(=O)Nc4ccc(F)cc4C)c32)cc1` was -8.83%; that for `COc1ccccc1C1C(C(=O)N2CCCCC2)=C(C)Nc2nc3ccccc3n21` (configuration not stated) was -9.81%.
Consider `CCc1ccc(CNC(=O)c2ccc(CS(=O)c3ccc(Br)cc3)o2)cc1` (configuration not stated), for which the “activity change, negative = cell killing” value was -14.8%.
Same read-out and setting: as for `Cc1ccc(Cl)cc1NC(=O)CSc1nc2ccccc2nc1Cc1ccccc1`, the figure is -27.2%; as for `Cc1noc(/C=C/N(C)C)c1S(=O)(=O)N1CCCC(C(=O)Nc2cccc(F)c2)C1` (configuration not stated), -0.583%; as for `CC1Cc2cc(S(=O)(=O)CCC(=O)Nc3ccc(F)c(Cl)c3)ccc2N1C(=O)C1CC1` (configuration not stated), -11.4%.
Same read-out and setting: the value for `COc1ccc(C2C(C(C)=O)=C(O)C(=O)N2Cc2cccnc2)cc1` (configuration not stated) was 14.7%; that for `COc1ccc(/C=C/NC(=O)Cc2ccc(OC)c(OC)c2)cc1` was -6.46% [at 9.22 µM] and 8.2% [at 9.22 µM].
Regarding `Cc1ccc2nc(CC(=O)c3ccc4ccccc4c3)c(=O)[nH]c2c1`, the activity change, negative = cell killing is 2.32% [at 9.22 µM].
Turning to `CCN(CCCNC(=O)CSc1cc(=O)n(C)c2cc(Cl)ccc12)c1cccc(C)c1`, the “activity change, negative = cell killing” value is 3.74%.
The same measure, in the same setting: as for `CC(C)(C)c1ccc(C(=O)N2CCC(c3nc(-c4ccc(S(=O)(=O)N5CCCC5)cc4)no3)CC2)cc1`, the figure is -24.5%.
As to `COc1ccccc1Nc1cc(C(=O)NCCCN(C)C2CCCCC2)c2ccccc2n1`, the Potency was 10 µM (active).
`C=CCn1c(C)cc(C(=O)CN2C(=O)c3ccccc3C2=O)c1C`: the Potency is 12.6 µM (active).
In the case of `Cn1c(=O)c(C(=O)Nc2ncccn2)c(O)c2ccccc21`, the Potency is 12.6 µM (active).
For the compound `c1ccc(-c2noc(-c3cccs3)n2)nc1`, the Potency was 15.8 µM (active).
In the case of `O=C(CN1CCN(c2ccccn2)CC1)N1CCc2ccccc21`, the “activity change, negative = cell killing” value was 19.6%.
